# Among all 350,000 compounds or so, about 5,500 (1.6%) were called active.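 The calls were made as follows: active = significant combined selectivity score with lowered wild-type GFP, culture density cut under 30%, mutant RFP and density less affected; inactive = any of these conditions unmet.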 For the sample, actives were picked, then their nearest neighbours and some compounds at random.
# Experiment: GFP drop in mixed WT/humanized-ribosome E. coli culture – GFP/RFP fluorescence, OD600, single point, bacterial rRNA inhibitor project, primary screen (AID 720706)
# Conditions: E. coli WT GFP vs humanized-ribosome RFP mutants, 24 h; GFP signal change (wild-type ribosome): stronger effect = lower value, DMSO median 0, no signal -100; OD600 change: measured here: OD600 growth, DMSO median 0, no signal -100; RFP signal change: measured here: RFP humanized mutant strains, DMSO median 0, no signal -100, concentration not given here
Compound,GFP signal change (wild-type ribosome),OD600 change [%],RFP signal change [%]
C[C@@H]1CN([C@H](C)CO)S(=O)(=O)c2ccc(C#CC3CC3)cc2O[C@H]1CN(C)C(=O)C1CCCCC1,-17.1% (inactive),-48,15.7
Cc1noc(C)c1NC(=O)Nc1ccc2c(c1)C(=O)N([C@H](C)CO)C[C@@H](C)[C@@H](CN(C)Cc1ccncc1)OCCCC[C@H](C)O2,0.824% (inactive),10.7,-1.14
COc1ccc(S(=O)(=O)Nc2ccc3c(c2)C(=O)N([C@H](C)CO)C[C@H](C)[C@H](CN(C)S(=O)(=O)c2ccc(Cl)cc2)O3)cc1,-0.9% (inactive),-8.14,4.68
OCc1ccc(OCCCOc2cccc3cccnc23)cc1,-10.7% (inactive),-8.81,-4.97
Nc1ccn([C@@H]2O[C@H](C(=O)N[C@H]3CCCCNC3=O)[C@@H](O)[C@H]2O)c(=O)n1,23% (inactive),2.48,2.71
Cc1ccc(N2C(=O)SC(N(CC(=O)O)c3ccc(C)cc3)C2=O)cc1 (stereo unspecified),-19.1% (active),-12.3,8.05
O=[N+]([O-])c1cccc(/C=N/Nc2ncc(Br)cn2)c1,14.8% (inactive),23.4,1.61
C=C(C)CSc1nc(N)c2c3c(sc2n1)CCC3,-39.8% (active),-31.8,-10.7
COc1ccc(-c2n[nH]c3c2CN(C(=O)c2ccc(F)cc2)CC3)cc1,-24% (active),-10.1,-0.0738
COc1ccc(CCNC(=O)c2cc3sccc3n2C)cc1OC,-23.3% (active),-13,-7.3
CCCNC(=O)N1[C@H](CO)[C@@H](c2ccc(-c3ccc(C(=O)N(C)C)cc3)cc2)[C@@H]1C#N,6.87% (inactive),16.3,-2.83
COc1ccc(NS(=O)(=O)c2cccc(C(=O)NCCc3ccc(S(N)(=O)=O)cc3)c2)cc1,-0.729% (inactive),-4.13,2.24
CCC(O)C1CCN(Cc2cn(-c3ccc(OC)cc3)nc2-c2cccc(F)c2)CC1 (stereo unspecified),-12.5% (inactive),-11,3.52
CC1CN(c2nc(Nc3ccccc3)nc(N)c2[N+](=O)[O-])CC(C)O1 (stereo unspecified),-35.4% (inactive),-33.8,-0.525
COc1ccc(CCNc2ncnc3c2nnn3Cc2ccccc2)cc1,4.94% (inactive),7.23,-1.23
CN(C)CCCNC(=O)/C=C/c1ccc(OCc2c(F)cccc2Cl)cc1,-45.5% (active),-31,-4.52
O=C(CCN1CCCCC1)NCC[C@@H]1CC[C@H](NS(=O)(=O)c2cccc(Cl)c2)[C@H](CO)O1,3.52% (inactive),6.73,1.99
CSc1ccc(CN(C)CC(=O)NCc2ccc(F)cc2)cc1,-30.9% (active),-24.5,-8.04
OC[C@@H]1CN(Cc2ccc(-c3ccccc3)cc2)C[C@H](n2cnc3c(NC4CCCC4)ncnc32)O1,-21.9% (active),-14.8,-2.32
C[C@H]1CN(C)C(=O)c2cc(N(C)C)ccc2O[C@H]1CN(C)C(=O)OC(C)(C)C,-3.1% (inactive),-2.56,0.88
CCOc1ccc(-c2nc(N)ncc2-c2ccccc2OC)c(O)c1,-28.9% (active),-3.55,-5.66

Compound,GFP signal change (wild-type ribosome),OD600 change [%],RFP signal change [%]
O=C(C[C@@H]1CC[C@H](NC(=O)C2CCC2)[C@@H](CO)O1)NC1CCCCC1,3% (inactive),3.16,-1.22
CCOc1ccc(NC(=O)CC2C(=O)N(c3ccccc3)C(=O)N2CCOC)cc1 (stereo unspecified),-0.19% (inactive),4.93,-3.42
C/C=C/c1ccc([C@H]2[C@@H](CO)N(C(=O)Cc3ccncc3)[C@@H]2CNC(C)=O)cc1,1.54% (inactive),6.92,-0.347
O=C(C[C@H]1C[C@H]2c3cc(NC(=O)NC4CCCC4)ccc3O[C@H]2[C@@H](CO)O1)NCc1ccc(-c2ccccc2)cc1,-1.74% (inactive),-6.28,2.06
COc1ccccc1C(=O)Nc1ccc2c(c1)C(=O)N(C)C[C@@H](OC)[C@@H](C)CN(CC1CC1)[C@@H](C)CO2,-1.52% (inactive),-3.13,0.12
COc1cccc(CCNC(=O)c2cccc(NC(=O)C3=C(C)OCCS3)c2)c1,-25.3% (inactive),-16.5,-2.22
Cc1cccc(CSc2nc3c(c(=O)n2C)SCC3)c1,-33.5% (active),-21,-2.49
CCOc1cc(/C=C2\SC(N3CCCCC3)=NC2=O)ccc1O,-19.3% (inactive),-20.3,8.23
CCN(CC)C(=O)C(=O)c1cn(CC(=O)NCc2ccc3c(c2)OCO3)c2ccccc12,10.3% (inactive),-1.1,3.71
CC(=O)N(C)C[C@@H]1Oc2ccc(NC(=O)NC(C)C)cc2C(=O)N(C)C[C@H]1C,1.73% (inactive),-0.17,-0.644
CO[C@H]1CN(C)C(=O)c2ccc(NC(=O)CC(F)(F)F)cc2OC[C@@H](C)N(C(=O)c2ccccc2F)C[C@@H]1C,3.23% (inactive),1.55,3.46
COc1ccc(CN(C)C[C@@H]2Oc3ccc(NS(=O)(=O)c4cn(C)cn4)cc3C(=O)N([C@@H](C)CO)C[C@@H]2C)cc1,2.98% (inactive),9.11,-0.744
Cc1ccc2nc(-c3ccc(NC(=O)CN(C)S(=O)(=O)c4ccccc4)cc3)sc2c1,6.45% (inactive),6.57,-1.11
O=C(C[C@@H]1CC[C@@H](NC(=O)Nc2ccc(F)cc2)[C@H](CO)O1)NCCN1CCCC1,0.52% (inactive),4.7,-1.57
O=C([C@@H]1[C@@H](CO)[C@@H]2Cn3c(ccc(C4=CCCCC4)c3=O)[C@H]1N2Cc1nccs1)N1CCCCC1,-2.47% (inactive),3.59,1.3
CC(C)NC(=O)Nc1ccc2c(c1)C(=O)N(C)[C@@H]1CC[C@H](CC(=O)NCC3CCCCC3)O[C@@H]1CO2,-0.35% (inactive),-6,0.584
O=C(Cc1ccc(Br)cc1)NCCc1ccccc1,-13.7% (inactive),6.7,-2.35
CNC(=O)C[C@H]1CC[C@H]2[C@H](COc3ccc(NC(=O)Nc4ccc(F)cc4)cc3C(=O)N2C)O1,1.92% (inactive),1.94,-3.24
Cc1ccc(/C(N)=N/OC(=O)COc2ccc(Cl)c(C)c2)cc1,6.91% (inactive),1.73,-7.27
CN(Cc1ccccc1F)C[C@H]1[C@@H](c2ccccc2)[C@@H](CO)N1S(C)(=O)=O,-3.23% (inactive),-1.8,-1.06
CC1CCCN(c2ccc(C(=O)NCCc3ccccc3)cn2)C1 (stereo unspecified),-19.9% (active),-8.59,0.765
